From PubChem
TTR transcr act = TTR transcription activators in neuroblastoma reporter cells, primary screen, cell-based, luminescence, SH-SY5Y, TTR promoter Gaussia luciferase. 100% = recombinant luciferase protein wells. activation, % at 16.7 µM. AID 1117267, 2014. 1.3% of 92,000 active;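 active means activation above the mean of all tested compounds plus 3 SD, cut at about 9.5% in these data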;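 further: cells exposed to compounds for one day before reading; 0% = median of all test compound wells on the plate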
TTR inh HuH7 = TTR promoter reporter inhibitors in hepatoma cells, counter-screen for TTR transcription activator project, cell-based, luminescence, HuH7 hepatoma; shares compounds with TTR transcr act; HuH7 TTR promoter-Gaussia luciferase reporter; inhibition, % at 16.7 µM; 4% of 1,100 active; AID 1117279, 2014;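 active means average inhibition above the solvent-only control wells' mean plus 3 SD, cut at about 15% in these data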;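 further: 0% = cells with DMSO only and 100% = cells with inhibitor control FD; inhibitors lower well luminescence so higher value means more inhibition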
TTR up confirm = TTR transcription activators, retest, confirmation, cell-based, luminescence, SH-SY5Y, triplicate; shares compounds with TTR transcr act; SHSY5Y TTR promoter Gaussia luciferase; 100% = purified Lucia enzyme wells, no cells; activation, % at 16.7 µM; 1,100 tested, under 10 active; AID 1117280, 2014;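 active means mean activation above a set limit taken from the earlier primary screen, cut at about 11% in these data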;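 further: 0% = DMSO-treated cells and 100% = recombinant Lucia luciferase without cells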
* marks the source's active call; other numbers are inactive results. This is one part of a sample in which hits are shown more often than they occur.

SMILES	TTR transcr act	others
Cc1ccc(C(=O)Nc2nnc(-c3ccco3)o2)cc1	6
COC(=O)NC1(C(F)(F)F)C(=O)NC(C)=C1C(=O)OC (stereo not drawn)	19*	TTR inh HuH7=-9;TTR up confirm=-1
Cc1cccc(C2c3[nH]c4ccccc4c3CCN2Cc2cccn2-c2ncccn2)c1 (stereo not drawn)	3
Cc1noc(C)c1-c1ccc(C(=O)NCc2ccco2)c2occc12	3
O=C(NC1CC1)C1CCN(c2ccc(S(=O)(=O)N3CCOCC3)cc2Cl)CC1	-2
O=C(CN1C2=NCCCN2c2ccccc21)c1cccs1	1
Cc1sc2nc(CN3CCOCC3)nc(NCCc3ccccc3)c2c1C	-1
CCn1c(SCC(=O)Nc2ccc(OC)cc2)nc2nc3c(cc2c1=O)CCCC3	-1
O=C1c2ccccc2C(=O)N1CCN1CCCCC1	-2
CC[n+]1c(C)sc2c(C)cc(C)cc21	26*	TTR inh HuH7=-3;TTR up confirm=0
Cc1ccc(S(=O)(=O)NCC(=O)OCc2ccccc2)cc1	-2
O=C(c1ccc(N2CCCC2=O)cc1)N1CCOCC1	0
Cc1c(OCC(=O)C(C)(C)C)ccc2c3c(c(=O)oc12)CCCC3	-2
CCOc1ccccc1NC(=O)CSC1=C(C#N)C(c2ccco2)C(C(=O)Nc2nc3ccccc3s2)=C(C)N1 (stereo not drawn)	0
O=C(O)c1cc(-c2ccco2)nn1-c1cccc(Cl)c1	2
O=C(NC1CCCC1)C(c1cccnc1)N(Cc1ccc(F)cc1)C(=O)c1csnn1 (stereo not drawn)	0
O=C(c1cc(COc2ccc(F)cc2Cl)on1)N1CCCC(OCc2cccnc2)C1 (stereo not drawn)	3
CC(=O)N1C(C)(C)CC(=NOC(=O)c2ccccc2)CC1(C)C	-1
CCN(CC)C(=O)CSc1nc(O)c(Cc2ccccc2)c(=O)n1-c1ccc(C)cc1	-3
CC1(C)OC2OC(C3COC(=O)O3)C(OC(=O)c3ccccc3)C2O1 (stereo not drawn)	25*	TTR inh HuH7=-7;TTR up confirm=-1
CCC(c1nc2ccccc2[nH]1)N(C(=O)Cc1cc(OC)cc(OC)c1)c1ccc(N2CCOCC2)cc1 (stereo not drawn)	2
O=C(COc1ccccc1)Nc1ccc(-c2nnc(-c3ccco3)o2)cc1	19*	TTR inh HuH7=-1;TTR up confirm=-1
Cc1nc(N)ncc1CCC1OCCO1	12*	TTR inh HuH7=-10;TTR up confirm=0
COc1ccc2[nH]c(C(=O)N(Cc3ccccn3)Cc3ccccn3)cc2c1	1
Cc1ccc2c(c1)c1c(n2CC(O)CNC2CCCC2)CCCC1 (stereo not drawn)	2
SMILES	TTR transcr act	others
O=C(O)CSCC(=O)NCc1ccc(Cl)cc1	0
Cc1ccc(NC(=S)Nc2cc(C)on2)cc1	1
COc1ccccc1NC(=O)Cc1noc(CSc2nnc(N)s2)n1	11*	TTR inh HuH7=-21;TTR up confirm=1
C[C@H]1C=C(C(=O)NCc2nc3ccccc3[nH]2)O[C@@H](OCCCCO)C1	9
CCOC(=O)c1c(C)nc(-c2ccccc2)nc1NC(=O)CC	-3
CCOC(=O)N1CCN(C2CCCN(C(=O)c3ccccc3SC)C2)CC1 (stereo not drawn)	1
O=C(NCCN1C(=O)S/C(=C\c2cccs2)C1=O)c1ccco1	1
C[C@H]1CN([C@@H](C)CO)C(=O)CCCn2nncc2CO[C@@H]1CN(C)C(=O)Nc1ccc2c(c1)OCO2	0
C=CCNC(=O)C1CCN(S(=O)(=O)c2ccc(Br)cc2)CC1	0
COC(=O)CSc1ccccc1C(=O)OC	19*	TTR inh HuH7=-13;TTR up confirm=1
O=C(OCc1ccccc1)c1cn(-c2ccccc2)nc1-c1ccncc1	18*	TTR inh HuH7=-10;TTR up confirm=-1
COc1cc(OC)c(OC)cc1/C=C1\Oc2cc(OS(C)(=O)=O)ccc2C1=O	-1
C=CCNC(=O)/C(C#N)=C/c1ccc(C)o1	-1
Cc1ccc(-c2noc(CCC(=O)N3CCCC3)n2)cc1	2
O=C(NCc1ccccc1)c1ccc(C(=O)NCc2ccccc2)cc1	-2
CCN(CC)CCCNC(=S)N(Cc1ccco1)Cc1cc2cc3c(cc2[nH]c1=O)OCCO3	1
N/C(=N\OC(=O)c1cccnc1)c1ccc(Cl)cc1Cl	0
Cc1cc(CN2C(=O)c3ccccc3C2=O)on1	15*	TTR inh HuH7=-7;TTR up confirm=0
CCN(CC)c1ccc(/C=C2\CCC(/C=N/NC(=O)c3ccc(=O)n(C)c3)=C2N2CCOCC2)cc1	0
COc1ccc(CC(=O)NNC(=O)CCc2ccccc2)cc1	0
CCC(C)(C)n1nnnc1C(c1cc2cc(C)cc(C)c2[nH]c1=O)N1CCCC1 (stereo not drawn)	-2
CCOc1cccc(-c2cc(N3CCN(CCO)CC3)n3nccc3n2)c1	0
COc1cc(C(=O)N2CCN(C(=O)C3COc4ccccc4O3)CC2)cc(OC)c1OC (stereo not drawn)	0
Cc1ccc(S(=O)(=O)Nc2c(O)c3ccccc3oc2=O)cc1	-1
COc1cc(OC)cc(C(=O)Nc2ccccc2N2CCOCC2)c1	-1
SMILES	TTR transcr act	others
CCOC(=O)CCC(NC(=O)CCCCC(=O)NC(CCC(=O)OCC)C(=O)OCC)C(=O)OCC (stereo not drawn)	4
O=C(O)CCc1nn2c3ccccc3nc2n(CCN2CCCCC2)c1=O	2
COc1cccc(OCCn2cccc2/C=C2/C(=N)N3OC(C)=CC3=NC2=O)c1	2
CCN(c1ccccc1)S(=O)(=O)c1ccc(Cl)nc1	19*	TTR inh HuH7=-4;TTR up confirm=1
COC(=O)c1cnc(NNC(=O)c2ccc([N+](=O)[O-])cc2)nc1C(F)(F)F	4
COCCn1c(SCC(=O)Nc2ccc(S(N)(=O)=O)cc2)nc2ccccc21	9.8*	TTR inh HuH7=-8;TTR up confirm=-1
O=C(COC(=O)c1cc(=O)[nH]c2ccccc12)NC1CCCCC1	12*	TTR inh HuH7=-11;TTR up confirm=0
Cc1cccc(Nc2nc(N)c([N+](=O)[O-])c(N3CCN(C)CC3)n2)c1	1
Cc1ccc(/C(N)=N/OC(=O)c2ccc(Cl)cc2Cl)cc1	20*	TTR inh HuH7=6;TTR up confirm=-1
CCc1ccc(-c2cc3c(=O)n(CC(=O)NCCCN4CCC(Cc5ccccc5)CC4)nc(C)n3n2)cc1	2
Cc1ccc(CN2CC(C(=O)N3CCN(c4ccccc4Cl)CC3)CC2=O)cc1 (stereo not drawn)	-3
O=C(NCCc1nc2ccccc2[nH]1)c1cccc(Br)c1	4
O=C(O)c1cccc(COc2cccc3ccccc23)c1	-1
O=C(CNC(=S)N(Cc1ccccc1)Cc1cccnc1)NC1CC1	5
CCCc1nc2ccc(C(=O)OC)cn2c1Cc1cccc(F)c1	1
CCCN(CC(=O)Nc1ccc(F)c(F)c1F)C(=O)c1ccc2c(c1)NC(=O)CS2	-1
COc1ccc(N(CC(=O)NCc2cccnc2)S(=O)(=O)c2ccccc2[N+](=O)[O-])c(OC)c1	-2
O=C(/C=C/c1cccc([N+](=O)[O-])c1)Nc1cccc(NC(=O)c2ccco2)c1	-2
Cc1cc(-c2ccccc2)nc(Oc2ccc(C(C)(C)C)cc2)c1S(C)(=O)=O	-2
Cc1cc2nc(-c3ccc(F)cc3)c(CC3CCCCC3)n2c(C)c1Br	2
COc1ccc(Cl)cc1NC(=O)c1[nH]nc(OC)c1[N+](=O)[O-]	-2
